The nature of experiment [1]: inhibitors of TNFa-induced NFkB p65 translocation, primary screen, imaging, HUVEC, MLSMR starter and 10KST1 sets (AID 438;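 active = inhibition above 20% together with a positive visual image hit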;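 also: compound added about 3h40 before a 20 min TNFalpha stimulation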;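 as to inhibition: signal is the nuclear over cytoplasmic p65 intensity ratio per well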). The conditions noted are these: HUVEC TNFa-induced p65 nuclear translocation; cell count: measured here: nuclei count (cytotoxicity indicator), at 2.08 µM; inhibition: at 2 µM, stronger effect = higher value, 0% TNFa-plus-vehicle, 100% no-TNFa wells.
Experiment [2] is described as follows: reduction of polyQ htt aggregates in cells – imaging, exon1htt(103Q)mCFP cells, high-content imaging, primary screen (AID 483;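 active = visual image review flags a hit and inhibition of aggregation exceeds 20%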;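 also: compound exposure lasted 3 days before fixation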;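 as to nuclei count: percent of the per-plate median nuclei count of sample wells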). Conditions: exon1htt(103Q)mCFP cell line, aggregate imaging, at 2 µM; inhibition of aggregation: stronger effect = higher value; nuclei count: measured here: cell count, toxicity.
The nature of experiment [3]: endothelial E-selectin expression blockers – imaging, HUVEC, immunofluorescence, MLSMR starter and 10KST1 sets, primary screen (AID 487;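 active = visually confirmed hit in the image check and inhibition above 20%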;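 as to inhibition: signal is fraction of cell area covered by stained E-selectin grains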;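 as to nuclei count: 100% = median nuclei count of all wells on the same plate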). Conditions: HUVEC TNFalpha-induced E-selectin immunofluorescence imaging, at 2 µM; inhibition: stronger effect = higher value; nuclei count: measured here: cell number, toxicity.
The target of experiment [4] is Voltage-gated potassium channel subunit beta-2 (Rattus norvegicus) (UniProt P62483). Nature of the experiment: inhibitors of rat Kvbeta2 reductase activity – biochemical, NADPH fluorescence, primary screen (AID 622;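 active = fluorescence slope higher than the sample average by over 3 SD, cut at about -0.22 in these data, passing the limit was not always enough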;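 also: slope of raw intensity against log time taken from 70 to 1610 s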). The conditions noted are these: recombinant KvBeta, 4-cyanobenzaldehyde reduction, at 10 µM, stronger effect = higher value.
Voltage-gated potassium channel subunit beta-2 (Rattus norvegicus), sequence (P62483 whole entry, looked up): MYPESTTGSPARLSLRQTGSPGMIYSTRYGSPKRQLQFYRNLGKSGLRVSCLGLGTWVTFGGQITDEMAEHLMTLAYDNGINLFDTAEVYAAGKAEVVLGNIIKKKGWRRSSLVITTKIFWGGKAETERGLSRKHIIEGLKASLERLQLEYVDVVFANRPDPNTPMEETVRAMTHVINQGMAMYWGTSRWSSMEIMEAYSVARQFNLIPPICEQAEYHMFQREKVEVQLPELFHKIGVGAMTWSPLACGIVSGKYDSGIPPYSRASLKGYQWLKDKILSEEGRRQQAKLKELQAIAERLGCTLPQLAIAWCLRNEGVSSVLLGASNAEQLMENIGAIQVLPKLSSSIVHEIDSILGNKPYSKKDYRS
Experiment [5] shares this target. Nature of the experiment: enhancers of rat Kvbeta2 NADPH turnover – biochemical, NADPH fluorescence, primary screen (AID 623;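 active = NADPH fluorescence slope more negative than the mean of all samples by about 3 SD, 99.7% confidence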;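 also: fluorescence intensity change per second fitted from 20 to 320 s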). Conditions: Recombinant KvBeta, NADPH fluorescence decrease slope, 10 min; at 10 µM; stronger effect = lower value.
Experiment [6] addresses Alpha-2C adrenergic receptor (Homo sapiens) (UniProt P18825). Nature of the experiment: compounds altering alpha2C-coupled GIRK flux – cell-based, HEK293 alpha2C/GIRK1/2, thallium flux, primary screen (AID 624;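 active = fluorescence slope after compound addition differing from the mean of all screened samples at 99.7% confidence, in either direction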;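 also: slope of fluorescence ratio to pre-addition baseline per second over 15 to 24 s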). Conditions: thallium flux BTC fluorescence, at 10 µM, actives lie on both sides.
Experiment [7] can be described thus: blockers of RIG-like receptor reporter activation – cell-based, Sendai virus stimulus, luciferase, 10K MLSCN set, TLR/RLR signaling modifier project, primary screen (AID 602276;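 active = inhibition at or above 50% at 10 µM; inactive = inhibition below 50%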;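 also: firefly luciferase from ISG56 promoter only with Renilla not read in this screen; 0% = Sendai virus plus DMSO and 100% = medium plus DMSO without virus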). Conditions: HEK293 RL24 IRF3 luciferase reporter, at 10 µM, stronger effect = higher value. (A reporter such as luciferase makes a cellular process visible.)
A short description of experiment [8]: TLR3 IRF3 reporter activation blockers – cell-based, poly I:C stimulus, luciferase, 10K MLSCN set, primary screen (AID 602277). The conditions noted are these: HEK293-TLR3 RL24 IRF3 luciferase reporter, at 10 µM, stronger effect = higher value.

Data on 14 compounds can be found in PubChem BioAssay.

The source made the active and inactive calls.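 The calls were made as follows, unless noted: active = inhibition of the reporter signal at or above 50%; inactive = inhibition below 50%.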

Alpha-2C adrenergic receptor (Homo sapiens), sequence (P18825 whole entry, looked up): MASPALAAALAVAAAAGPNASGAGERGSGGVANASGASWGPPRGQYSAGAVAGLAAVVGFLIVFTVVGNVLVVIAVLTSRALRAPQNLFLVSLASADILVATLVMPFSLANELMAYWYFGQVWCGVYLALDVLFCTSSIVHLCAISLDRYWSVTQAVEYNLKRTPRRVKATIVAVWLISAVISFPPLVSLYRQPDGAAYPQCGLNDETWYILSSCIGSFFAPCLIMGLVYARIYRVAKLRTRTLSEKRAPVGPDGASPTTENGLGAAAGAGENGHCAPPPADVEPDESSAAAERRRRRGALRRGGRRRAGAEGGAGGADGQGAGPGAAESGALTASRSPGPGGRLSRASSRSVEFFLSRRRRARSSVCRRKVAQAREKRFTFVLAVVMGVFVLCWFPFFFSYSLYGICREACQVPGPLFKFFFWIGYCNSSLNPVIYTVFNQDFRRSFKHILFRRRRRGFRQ

For orientation: inhibition means the drop in the measured response relative to a control, in per cent. On to `COc1ccc(S(=O)(=O)N2CCC(C(=O)Nc3c(F)cccc3F)CC2)cc1`, for which the cell count in experiment [1] is 741. Also, the inhibition in experiment [1] was -9.2% (inactive); in experiment [3], -55.4% (inactive); in experiment [7], -10.2% (inactive); in experiment [8] it was 1.61% (inactive). In experiment [2], the inhibition of aggregation was 7% (inactive). The results for the nuclei count in experiment [2] and in experiment [3] were 108% and 126%, respectively. Moreover, the fluorescence slope in experiment [4] was -0.392 (inactive). In experiment [5], the NADPH fluorescence slope is 3.8e-05 (inactive). In experiment [6], the slope was 0.00504 (inactive).
On to `c1ccc(CC2CCN(C(c3cccs3)c3nnnn3C3CCCC3)CC2)cc1` (centres undefined), for which, in experiment [1], the cell count came out at 743. Moreover, the inhibition in experiment [1] was -37.8% (inactive); in experiment [3], -31.1% (inactive); in experiment [7], -0.349% (inactive); in experiment [8] it was 20.3% (inactive). The inhibition of aggregation in experiment [2] is 7.1% (inactive). In addition, the nuclei count in experiment [2] amounted to 108%; in experiment [3], 99.9%. In addition, the fluorescence slope in experiment [4] is -0.558 (inactive). In experiment [5], the NADPH fluorescence slope is 3.9e-05 (inactive). In addition, in experiment [6], the slope is 0.00517 (inactive).
Take `O=C(OCc1ccc2c(c1)OCO2)c1ccc(S(=O)(=O)N2CCCCC2)cc1`: the cell count in experiment [1] was found to be 732. Besides, the inhibition in experiment [1] was 4.4% (inactive); in experiment [3], 83.3% (active); in experiment [7], 7.08% (inactive); in experiment [8], 9.8% (inactive). Besides, in experiment [2], the inhibition of aggregation is -6.1% (inactive). Besides, the nuclei count turned out to be 102% in experiment [2] and 87.7% in experiment [3]. For the same compound, the fluorescence slope in experiment [4] is -0.415 (inactive). Moreover, the NADPH fluorescence slope in experiment [5] is -5.1e-05 (inactive). Besides, the slope in experiment [6] was 0.00821 (inactive).
Consider `Cc1ccccc1-n1c(Cn2c(=O)sc3ccccc32)nnc1SCC(=O)N1CCCC1`, for which the cell count in experiment [1] came out at 652. In addition, the inhibition in experiment [1] is 8.7% (inactive); in experiment [3] it was -36.1% (inactive); in experiment [7], 12.7% (inactive); in experiment [8], 10.7% (inactive). Also, the inhibition of aggregation in experiment [2] was 13.1% (inactive). The nuclei count came to 112% in experiment [2] and 120% in experiment [3]. Besides, the fluorescence slope in experiment [4] was -0.547 (inactive). The NADPH fluorescence slope in experiment [5] was -3.9e-05 (inactive). For the same compound, the slope in experiment [6] was 0.00766 (inactive).
As to `COc1ccc(-c2oc3ncn(CCN4CCOCC4)c(=N)c3c2-c2ccc(OC)cc2)cc1`, the cell count in experiment [1] was found to be 688. For the same compound, the inhibition was -9.5% (inactive) in experiment [1], -16.4% (inactive) in experiment [3], 1.98% (inactive) in experiment [7] and -0.246% (inactive) in experiment [8]. In experiment [2], the inhibition of aggregation is 17.4% (inactive). The nuclei count in experiment [2] turned out to be 75.4%; in experiment [3], 98%. For the same compound, the fluorescence slope in experiment [4] was -0.32 (inactive). In addition, the NADPH fluorescence slope in experiment [5] is -6.6e-05 (inactive). Further, the slope in experiment [6] is 0.00302 (inactive).
For `Cc1cc(C)c(S(=O)(=O)Nc2cccnc2)c(C)c1`, the cell count in experiment [1] is 610. The inhibition was -4.7% (inactive) in experiment [1], -20.4% (inactive) in experiment [3], 17.2% (inactive) in experiment [7] and 15.7% (inactive) in experiment [8]. Besides, the inhibition of aggregation in experiment [2] is -11.3% (inactive). Moreover, the figures for the nuclei count in experiment [2] and in experiment [3] were 119% and 113%, respectively. For the same compound, the fluorescence slope in experiment [4] is -0.614 (inactive). For the same compound, in experiment [5], the NADPH fluorescence slope was -5.3e-05 (inactive). Further, in experiment [6], the slope is 0.00327 (inactive).
Regarding `COc1cc2c(cc1OC)CN(CC(=O)Nc1cccc(C)c1)CC2`, the cell count in experiment [1] is 384. The inhibition is 3.5% (inactive) in experiment [1], -74.2% (inactive) in experiment [3], 7.7% (inactive) in experiment [7] and 9.94% (inactive) in experiment [8]. The inhibition of aggregation in experiment [2] was -6.2% (inactive). The nuclei count in experiment [2] was 98.6%; in experiment [3], 102%. Further, in experiment [4], the fluorescence slope was -0.495 (inactive). The NADPH fluorescence slope in experiment [5] is -1.8e-05 (inactive). Further, in experiment [6], the slope is 0.00456 (inactive).
In the case of `O=C(NCc1ccco1)C1(S(=O)(=O)c2ccc(Cl)cc2)CC1`, the cell count in experiment [1] is 412. Besides, the inhibition in experiment [1] was 1.1% (inactive); in experiment [3] it was -100% (inactive); in experiment [7], 16.2% (inactive); in experiment [8] it was 32.7% (inactive). The inhibition of aggregation in experiment [2] was -16% (inactive). The nuclei count in experiment [2] amounted to 120%; in experiment [3] it was 115%. In addition, the fluorescence slope in experiment [4] is -0.639 (inactive). Further, the NADPH fluorescence slope in experiment [5] is 2e-05 (inactive). The slope in experiment [6] was 0.00602 (inactive).
With `CC1CCN(CCCNC(=O)c2coc3nc4ccccc4nc23)CC1`, the cell count in experiment [1] is 311. Also, the inhibition in experiment [1] was -0.8% (inactive); in experiment [3], -33.9% (inactive); in experiment [7] it was -4.6% (inactive); in experiment [8], 46.6% (inactive). Further, the inhibition of aggregation in experiment [2] is -17.9% (inactive). Moreover, the figures for the nuclei count in experiment [2] and in experiment [3] were 110% and 117%, respectively. The fluorescence slope in experiment [4] is -0.351 (inactive). Besides, the NADPH fluorescence slope in experiment [5] was -3.5e-06 (inactive). Besides, the slope in experiment [6] was 0.00542 (inactive).
`Cc1ccc(CCNC(=O)C2CCC(=O)N2C2CCCC2)cc1` (centres undefined): the cell count in experiment [1] came out at 703. For the same compound, the inhibition is -1.3% (inactive) in experiment [1], 16.9% (inactive) in experiment [3], 1.44% (inactive) in experiment [7] and 10.9% (inactive) in experiment [8]. Further, in experiment [2], the inhibition of aggregation is 6.9% (inactive). The nuclei count came out at 97.5% in experiment [2] and 97.7% in experiment [3]. In addition, the fluorescence slope in experiment [4] is -0.493 (inactive). Moreover, the NADPH fluorescence slope in experiment [5] was -4.7e-05 (inactive). Further, the slope in experiment [6] was 0.0072 (inactive).
`CN1CCc2nc(SCCOc3ccccc3)c(C#N)cc2C1`: the cell count in experiment [1] was found to be 319. Also, the inhibition in experiment [1] was -4% (inactive); in experiment [3] it was -44.8% (inactive); in experiment [7], -2.8% (inactive); in experiment [8], 2.79% (inactive). Besides, the inhibition of aggregation in experiment [2] was 0% (inactive). Moreover, the nuclei count in experiment [2] amounted to 93.7%; in experiment [3], 114%. For the same compound, the fluorescence slope in experiment [4] was -0.346 (inactive). The NADPH fluorescence slope in experiment [5] was -9.3e-07 (inactive). Further, the slope in experiment [6] is 0.00342 (inactive).
With `O=C(CCN1C(=O)COc2ccccc21)NCCN1CCN(c2cccc(Cl)c2)CC1`, the cell count in experiment [1] turned out to be 597. In addition, the inhibition in experiment [1] was -3.6% (inactive); in experiment [3] it was -68.5% (inactive); in experiment [7], 7.8% (inactive); in experiment [8], 7.33% (inactive). Also, the inhibition of aggregation in experiment [2] was 0.2% (inactive). The results for the nuclei count in experiment [2] and in experiment [3] were 88.9% and 112%, respectively. Further, in experiment [4], the fluorescence slope is -0.602 (inactive). Further, in experiment [5], the NADPH fluorescence slope was -2.6e-06 (inactive). For the same compound, the slope in experiment [6] is 0.00502 (inactive).
In the case of `CCOC(=O)c1ccc(N2C(=O)CC(NC3CCN(C(=O)c4ccc(F)cc4)CC3)C2=O)cc1` (centres undefined), the cell count in experiment [1] was determined as 699. Moreover, the inhibition in experiment [1] was 8.6% (inactive); in experiment [3], -30.3% (inactive); in experiment [7], -1.5% (inactive); in experiment [8], -3.21% (inactive). Moreover, the inhibition of aggregation in experiment [2] was 7.9% (inactive). For the same compound, the nuclei count in experiment [2] worked out at 102%; in experiment [3], 98.3%. For the same compound, in experiment [4], the fluorescence slope is -0.416 (inactive). The NADPH fluorescence slope in experiment [5] is 2.4e-05 (inactive). Besides, the slope in experiment [6] was 0.00425 (inactive).
Take `CCOC(=O)Cn1c(CCC(=O)O)ccc1-c1ccc(F)cc1`: the cell count in experiment [1] stood at 584. Further, the inhibition in experiment [1] is -5% (inactive); in experiment [3] it was -54.4% (inactive); in experiment [7], 15.5% (inactive); in experiment [8], 39.4% (inactive). Further, the inhibition of aggregation in experiment [2] was -12.4% (inactive). Further, the nuclei count was found to be 98.2% in experiment [2] and 97.7% in experiment [3]. In addition, the fluorescence slope in experiment [4] was -0.548 (inactive). For the same compound, the NADPH fluorescence slope in experiment [5] was -2.7e-05 (inactive). Besides, the slope in experiment [6] was 0.00704 (inactive).
